# Results from PubChem BioAssay (EPA / NIEHS).
# Records with an inconclusive call do not appear. The source made the active and inactive calls. Rule for the calls: active = hit-call score of the fitted dose curve at least 0.9, where 1 is the maximum; inconclusive = response in the unintended direction; inactive = score below 0.9.
# Experiments:
# [1] = target: mouse Cholecystokinin, CCK1 Receptor (CCKA), Cckar (gene 12425) (UniProt O08786); assay: NVS_GPCR_mCCKAPeripheral: NovaScreen (NVS) G Protein-Coupled Receptor Assay for mouse Cholecystokinin, CCK1 Receptor (CCKA) (AID 2283285)
# Chain of mouse Cholecystokinin, CCK1 Receptor (CCKA), Cckar (gene 12425) (O08786 whole entry, looked up): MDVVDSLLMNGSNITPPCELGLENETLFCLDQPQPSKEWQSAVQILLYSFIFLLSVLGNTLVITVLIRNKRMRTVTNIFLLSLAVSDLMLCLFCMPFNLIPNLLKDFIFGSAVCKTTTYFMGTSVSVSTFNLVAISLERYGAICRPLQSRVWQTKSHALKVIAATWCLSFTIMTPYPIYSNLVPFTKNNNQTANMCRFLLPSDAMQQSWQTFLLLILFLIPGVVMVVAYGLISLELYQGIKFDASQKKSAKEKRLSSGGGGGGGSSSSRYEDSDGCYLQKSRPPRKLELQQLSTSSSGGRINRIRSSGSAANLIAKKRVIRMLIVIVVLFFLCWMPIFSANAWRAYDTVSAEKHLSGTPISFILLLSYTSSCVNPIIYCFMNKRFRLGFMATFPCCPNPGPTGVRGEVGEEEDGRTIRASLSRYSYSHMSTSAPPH
# Summary of the method: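 Radioligand competitive displacement on mouse pancreatic membranes, 2 h incubation; filter-based scintillation counting, loss of signal versus DMSO. Single-concentration screen at 25 uM in duplicate, actives retested in concentration-response up to 50 uM.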
# [2] = target: human Opioid Receptor Mu (Opiate Mu), OPRM1 (gene 4988) (UniProt P35372); assay: NVS_GPCR_hOpiate_mu: NovaScreen (NVS) G Protein-Coupled Receptor Assay for human Opioid Receptor Mu (Opiate Mu) (AID 2283290);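 note: hits lower bound tracer signal versus DMSO meaning displacement of the ligand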
# Chain of human Opioid Receptor Mu (Opiate Mu), OPRM1 (gene 4988) (P35372 whole entry, looked up): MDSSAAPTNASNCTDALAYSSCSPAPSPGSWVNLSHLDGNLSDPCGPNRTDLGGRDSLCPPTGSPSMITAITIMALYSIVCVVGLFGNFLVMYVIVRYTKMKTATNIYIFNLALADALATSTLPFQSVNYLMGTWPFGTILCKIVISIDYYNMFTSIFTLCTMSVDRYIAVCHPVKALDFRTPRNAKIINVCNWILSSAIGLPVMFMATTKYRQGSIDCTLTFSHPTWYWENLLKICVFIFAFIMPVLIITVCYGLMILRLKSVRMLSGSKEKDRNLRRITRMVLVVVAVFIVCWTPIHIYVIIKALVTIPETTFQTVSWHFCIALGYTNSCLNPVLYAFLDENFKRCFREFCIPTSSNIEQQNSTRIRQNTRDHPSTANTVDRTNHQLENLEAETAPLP
# Summary of the method: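 Primary screen in duplicate at 25 uM, with actives followed in concentration series. CHO-derived receptor membranes, cell-free; bound radioligand read by scintillation counting after filtration at 2.5 h, decrease scored against DMSO.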
# [3] = target: human Thromboxane A2 Receptor (TXA2), TBXA2R (gene 6915) (UniProt P21731); assay: NVS_GPCR_hTXA2: NovaScreen (NVS) G Protein-Coupled Receptor Assay for human Thromboxane A2 Receptor (TXA2) (AID 2283282);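 note: actives reduce bound radioligand signal relative to DMSO baseline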
# Chain of human Thromboxane A2 Receptor (TXA2), TBXA2R (gene 6915) (P21731 whole entry, looked up): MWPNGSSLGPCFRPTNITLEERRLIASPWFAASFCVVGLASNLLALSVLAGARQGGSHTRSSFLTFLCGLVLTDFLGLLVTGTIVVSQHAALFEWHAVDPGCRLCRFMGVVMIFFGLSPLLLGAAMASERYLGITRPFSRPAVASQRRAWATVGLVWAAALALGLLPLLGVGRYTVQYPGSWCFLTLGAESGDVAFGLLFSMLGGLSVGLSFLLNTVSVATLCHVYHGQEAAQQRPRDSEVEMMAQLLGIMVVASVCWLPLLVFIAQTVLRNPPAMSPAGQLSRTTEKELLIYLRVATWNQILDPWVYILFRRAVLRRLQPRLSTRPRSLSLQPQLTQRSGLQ
# Summary of the method: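 Human platelet membranes tested for radioligand displacement by filtration and scintillation counting 1 h post-dose. Screened in duplicate at 25 uM; activity fitted as signal loss relative to DMSO.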
# [4] = target: human Opioid Receptor Delta 1 (Opiate D1), OPRD1 (gene 4985) (UniProt P41143); assay: NVS_GPCR_hOpiate_D1: NovaScreen (NVS) G Protein-Coupled Receptor Assay for human Opioid Receptor Delta 1 (Opiate D1) (AID 2283280)
# Chain of human Opioid Receptor Delta 1 (Opiate D1), OPRD1 (gene 4985) (P41143 whole entry, looked up): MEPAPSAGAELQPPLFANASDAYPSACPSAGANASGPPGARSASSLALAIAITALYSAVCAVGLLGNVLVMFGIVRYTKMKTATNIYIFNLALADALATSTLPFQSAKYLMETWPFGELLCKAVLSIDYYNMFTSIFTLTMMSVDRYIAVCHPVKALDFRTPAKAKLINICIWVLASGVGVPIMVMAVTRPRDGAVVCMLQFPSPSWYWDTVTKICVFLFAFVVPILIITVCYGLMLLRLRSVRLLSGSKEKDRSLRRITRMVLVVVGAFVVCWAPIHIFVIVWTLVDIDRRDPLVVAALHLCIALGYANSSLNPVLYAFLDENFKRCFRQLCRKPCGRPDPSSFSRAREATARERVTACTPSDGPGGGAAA
# Summary of the method: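 Radioligand displacement on membranes from CHO cells expressing the receptor, read by filter scintillation counting 1 h after dosing. Duplicate single-point screen at 25 uM, then concentration series for actives; loss of signal versus DMSO.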
# [5] = target: guinea pig Bradykinin Receptor B2 (BK2), BDKRB2 (gene 100135486) (UniProt O70526); assay: NVS_GPCR_gBK2: NovaScreen (NVS) G Protein-Coupled Receptor Assay for guinea pig Bradykinin Receptor B2 (BK2) (AID 2283292)
# Chain of guinea pig Bradykinin Receptor B2 (BK2), BDKRB2 (gene 100135486) (O70526 whole entry, looked up): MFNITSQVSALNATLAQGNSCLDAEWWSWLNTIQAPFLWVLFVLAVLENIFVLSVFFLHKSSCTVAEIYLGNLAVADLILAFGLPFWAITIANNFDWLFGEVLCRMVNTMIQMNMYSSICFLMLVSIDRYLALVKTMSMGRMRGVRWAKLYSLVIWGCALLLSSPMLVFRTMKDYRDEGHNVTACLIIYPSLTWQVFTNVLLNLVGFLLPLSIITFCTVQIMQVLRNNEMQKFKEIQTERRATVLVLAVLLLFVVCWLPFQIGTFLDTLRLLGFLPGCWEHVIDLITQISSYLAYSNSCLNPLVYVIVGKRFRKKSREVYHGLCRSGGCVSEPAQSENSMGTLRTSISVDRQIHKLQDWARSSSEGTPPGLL
# Summary of the method: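 Radioligand displacement on guinea pig ileum membranes for 1 h, read by filter-based scintillation counting; loss of signal relative to DMSO. Compounds were screened in duplicate at 25 uM, and those passing the threshold were retested in concentration-response up to 50 uM.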
# [6] = target: mouse Cholecystokinin, CCK2 Receptor (CCKB), Cckbr (gene 12426) (UniProt P56481); assay: NVS_GPCR_mCKKBCentral: NovaScreen (NVS) G Protein-Coupled Receptor Assay for mouse Cholecystokinin, CCK2 Receptor (CCKB) (AID 2283293)
# Summary of the method: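 Radioligand displacement binding on mouse forebrain membranes, 2 h exposure, filter-based scintillation counting. Primary screen in duplicate at 25 uM; actives (e.g. ≥30% inhibition) retested in concentration-response up to 50 uM; loss of binding signal relative to DMSO.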
# [7] = target: guinea pig Serotonin, 5-Hydroxytryptamine Receptor 4 (5HT4), HTR4 (gene 100135548) (UniProt O70528); assay: NVS_GPCR_g5HT4: NovaScreen (NVS) G Protein-Coupled Receptor Assay for guinea pig Serotonin, 5-Hydroxytryptamine Receptor 4 (5HT4) (AID 2283294)
# Chain of guinea pig Serotonin, 5-Hydroxytryptamine Receptor 4 (5HT4), HTR4 (gene 100135548) (O70528 whole entry, looked up): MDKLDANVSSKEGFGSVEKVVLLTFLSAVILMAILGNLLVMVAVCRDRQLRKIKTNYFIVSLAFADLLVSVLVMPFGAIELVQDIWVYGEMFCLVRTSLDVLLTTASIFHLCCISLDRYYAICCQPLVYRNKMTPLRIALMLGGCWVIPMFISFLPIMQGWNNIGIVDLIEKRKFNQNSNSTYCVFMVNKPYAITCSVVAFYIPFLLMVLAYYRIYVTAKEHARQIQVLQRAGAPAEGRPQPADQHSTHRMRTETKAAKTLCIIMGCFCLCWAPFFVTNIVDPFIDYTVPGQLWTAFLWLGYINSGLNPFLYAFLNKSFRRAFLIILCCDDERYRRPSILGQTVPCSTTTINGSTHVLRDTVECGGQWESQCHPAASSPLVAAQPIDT
# Summary of the method: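 Guinea pig striatal membranes; radioligand competitive displacement, filtration and scintillation counting after 1 h. Primary screen in duplicate at 25 uM; actives then tested in concentration series; loss of binding signal fitted relative to DMSO.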
# [8] = target: rat Adrenergic Receptor, Alpha 2 (Adra2), Non-selective Binding, Adra2a (gene 25083) (UniProt P22909); assay: NVS_GPCR_rAdra2_NonSelective: NovaScreen (NVS) G Protein-Coupled Receptor Assay for rat Adrenergic Receptor, Alpha 2 (Adra2), Non-selective Binding (AID 2283299)
# Chain of rat Adrenergic Receptor, Alpha 2 (Adra2), Non-selective Binding, Adra2a (gene 25083) (P22909 whole entry, looked up): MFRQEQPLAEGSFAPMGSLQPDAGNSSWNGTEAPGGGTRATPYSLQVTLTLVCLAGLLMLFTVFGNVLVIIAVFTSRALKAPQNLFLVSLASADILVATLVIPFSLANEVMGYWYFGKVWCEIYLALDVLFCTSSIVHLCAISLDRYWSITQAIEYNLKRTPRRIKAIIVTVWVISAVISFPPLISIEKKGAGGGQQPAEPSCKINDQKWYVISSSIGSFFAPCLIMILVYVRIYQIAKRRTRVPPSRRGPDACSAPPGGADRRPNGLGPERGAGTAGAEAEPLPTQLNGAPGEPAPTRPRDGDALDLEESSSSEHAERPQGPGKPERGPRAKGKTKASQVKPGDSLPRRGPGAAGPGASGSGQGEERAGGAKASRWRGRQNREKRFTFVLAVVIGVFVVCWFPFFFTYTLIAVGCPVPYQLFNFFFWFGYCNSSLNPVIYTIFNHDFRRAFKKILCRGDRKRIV
# Summary of the method: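 Rat cortical membranes, radioligand competitive displacement read by filter-based scintillation counting 1.25 hours after dosing. Primary screen in duplicate at 25 uM; actives followed up in concentration series.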
# [9] = target: rat Gamma-Aminobutyric Acid Type B Receptor (GABBR), Gabbr1 (gene 81657) (UniProt Q9Z0U4); assay: NVS_GPCR_rGABBR: NovaScreen (NVS) G Protein-Coupled Receptor Assay for rat Gamma-Aminobutyric Acid Type B Receptor (GABBR) (AID 2283301)
# Summary of the method: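 Radioligand displacement on rat cortical membranes, 1 h, filter-based scintillation counting. Primary screen at 25 uM in duplicate; compounds passing threshold re-tested in concentration-response up to 50 uM; loss of binding fitted against DMSO.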
# [10] = target: rat Serotonin, 5-Hydroxytryptamine Receptor 1 (5HT1), Non-Selective Binding, Htr1a (gene 24473) (UniProt P19327); assay: NVS_GPCR_r5HT1_NonSelective: NovaScreen (NVS) G Protein-Coupled Receptor Assay for rat Serotonin, 5-Hydroxytryptamine Receptor 1 (5HT1), Non-Selective Binding (AID 2283286)
# Chain of rat Serotonin, 5-Hydroxytryptamine Receptor 1 (5HT1), Non-Selective Binding, Htr1a (gene 24473) (P19327 whole entry, looked up): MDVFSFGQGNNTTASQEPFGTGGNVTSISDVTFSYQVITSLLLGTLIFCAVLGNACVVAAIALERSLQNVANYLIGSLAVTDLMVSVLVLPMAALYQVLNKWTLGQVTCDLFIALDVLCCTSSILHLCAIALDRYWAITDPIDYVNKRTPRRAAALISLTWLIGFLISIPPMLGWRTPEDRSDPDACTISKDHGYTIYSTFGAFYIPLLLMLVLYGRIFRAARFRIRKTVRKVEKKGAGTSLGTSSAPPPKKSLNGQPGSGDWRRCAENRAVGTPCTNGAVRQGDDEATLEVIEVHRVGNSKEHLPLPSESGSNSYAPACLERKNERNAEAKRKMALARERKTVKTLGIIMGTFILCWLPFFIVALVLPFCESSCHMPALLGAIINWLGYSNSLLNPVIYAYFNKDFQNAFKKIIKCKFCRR
# Summary of the method: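 Rat cortical membranes, radioligand displacement, 1 h incubation, read by filter scintillation. Primary screen in duplicate at 25 uM. Hits (e.g. ≥30% inhibition) went to concentration-response up to 50 uM, fitted as loss of binding versus DMSO.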
# [11] = target: human Orphanin, Opioid Related Nociceptin Receptor 1 (ORL1), OPRL1 (gene 4987) (UniProt P41146); assay: NVS_GPCR_hORL1: NovaScreen (NVS) G Protein-Coupled Receptor Assay for human Orphanin, Opioid Related Nociceptin Receptor 1 (ORL1) (AID 2283283)
# Chain of human Orphanin, Opioid Related Nociceptin Receptor 1 (ORL1), OPRL1 (gene 4987) (P41146 whole entry, looked up): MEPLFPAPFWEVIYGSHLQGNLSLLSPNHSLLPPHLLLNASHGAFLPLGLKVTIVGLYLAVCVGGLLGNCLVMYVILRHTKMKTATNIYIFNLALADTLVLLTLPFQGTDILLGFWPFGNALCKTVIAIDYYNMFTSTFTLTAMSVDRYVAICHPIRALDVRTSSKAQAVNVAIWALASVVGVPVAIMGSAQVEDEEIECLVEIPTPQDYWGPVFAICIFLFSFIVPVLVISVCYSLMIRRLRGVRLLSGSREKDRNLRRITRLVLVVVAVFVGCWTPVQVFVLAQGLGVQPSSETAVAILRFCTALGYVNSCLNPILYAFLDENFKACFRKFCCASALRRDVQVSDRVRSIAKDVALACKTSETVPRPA
# Summary of the method: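 Filter-based radioligand displacement with receptor extracted from HEK293 cells, read 1 hour after dosing by scintillation counting. Duplicate single-point screen at 25 uM; qualifying chemicals then run in concentration-response to 50 uM, analysed relative to DMSO.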
# [12] = target: human Vasopressin 1A Receptor (V1A), AVPR1A (gene 552) (UniProt P37288); assay: NVS_GPCR_hV1A: NovaScreen (NVS) G Protein-Coupled Receptor Assay for human Vasopressin 1A Receptor (V1A) (AID 2283284)
# Summary of the method: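 Cell-free radioligand displacement on human platelet preparations, 1.5 h incubation, filter-based scintillation counting. Chemicals first tested in duplicate at 25 uM; actives then run in concentration-response up to 50 uM, loss of signal fitted against DMSO.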
# [13] = tested on: rabbit Platelet Activating Factor Receptor (PAF), gene 100354046; assay: NVS_GPCR_rabPAF: NovaScreen (NVS) G Protein-Coupled Receptor Assay for rabbit Platelet Activating Factor Receptor (PAF) (AID 2283287)
# Summary of the method: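 Rabbit platelet membrane preparation; radioligand displacement read by filter-based scintillation counting 1 h after dosing, loss of signal versus DMSO. Primary screen in duplicate at 25 uM, actives followed up in concentration series.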
# [14] = tested on: 5-hydroxytryptamine receptor 2C (pig); assay: NVS_GPCR_p5HT2C: NovaScreen (NVS) G Protein-Coupled Receptor Assay for pig Serotonin, 5-Hydroxytryptamine Receptor 2C (5HT2C) (AID 2283288)
# Summary of the method: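 Pig choroid plexus membranes; radioligand competitive binding, filter-based scintillation counting, read 1 h after dosing. Primary screen in duplicate at 25 uM; actives then run as concentration series; loss of signal versus DMSO baseline.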
# [15] = target: rat Adrenergic, Alpha 1, Non-selective Receptor (Adra1), Adra1a (gene 29412) (UniProt P43140); assay: NVS_GPCR_rAdra1_NonSelective: NovaScreen (NVS) G Protein-Coupled Receptor Assay for rat Adrenergic, Alpha 1, Non-selective Receptor (Adra1) (AID 2283289)
# Chain of rat Adrenergic, Alpha 1, Non-selective Receptor (Adra1), Adra1a (gene 29412) (P43140 whole entry, looked up): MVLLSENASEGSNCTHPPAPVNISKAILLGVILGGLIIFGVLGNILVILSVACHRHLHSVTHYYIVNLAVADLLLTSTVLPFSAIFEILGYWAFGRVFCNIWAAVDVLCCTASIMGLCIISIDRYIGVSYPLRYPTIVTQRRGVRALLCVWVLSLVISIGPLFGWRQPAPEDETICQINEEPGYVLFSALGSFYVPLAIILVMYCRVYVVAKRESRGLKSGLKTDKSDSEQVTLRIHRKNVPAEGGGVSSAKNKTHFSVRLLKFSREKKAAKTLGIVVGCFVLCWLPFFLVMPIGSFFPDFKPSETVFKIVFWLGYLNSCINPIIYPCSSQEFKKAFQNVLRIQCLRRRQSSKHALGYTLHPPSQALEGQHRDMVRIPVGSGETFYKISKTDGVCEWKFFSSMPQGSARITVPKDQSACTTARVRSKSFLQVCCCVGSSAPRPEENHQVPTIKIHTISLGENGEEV
# Summary of the method: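 Rat forebrain membranes; radioligand displacement read by filter-based scintillation counting 1 h after dosing. Primary screen in duplicate at 25 uM; hits (e.g. ≥30% inhibition) rerun as concentration–response to 50 uM max. Fitted versus DMSO.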
# [16] = target: rat Serotonin, 5-Hydroxytryptamine Receptor (5HT), Non-Selective Binding, Htr1a (gene 24473) (UniProt P19327); assay: NVS_GPCR_r5HT_NonSelective: NovaScreen (NVS) G Protein-Coupled Receptor Assay for rat Serotonin, 5-Hydroxytryptamine Receptor (5HT), Non-Selective Binding (AID 2283295)
# Chain of rat Serotonin, 5-Hydroxytryptamine Receptor (5HT), Non-Selective Binding, Htr1a (gene 24473) (P19327 whole entry, looked up): as the sequence (P19327 whole entry, looked up) above
# Summary of the method: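 Radioligand displacement on rat cortical membranes, 1 h incubation, filter-based scintillation counting. Primary duplicates at 25 uM, actives retested in concentration series; loss of signal fitted against DMSO as baseline.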
# [17] = tested on: rat Adrenergic, Alpha 1B Receptor (Adra1B), gene 24173; assay: NVS_GPCR_rAdra1B: NovaScreen (NVS) G Protein-Coupled Receptor Assay for rat Adrenergic, Alpha 1B Receptor (Adra1B) (AID 2283297)
# Summary of the method: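 Rat liver membranes, radioligand displacement with filter-based scintillation detection, 1 h incubation. Primary screen in duplicate at 25 uM; actives retested in concentration series; activity relative to DMSO.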
# [18] = target: rat Adrenergic Receptor, Beta (Adrb), Non-selective Binding, Adrb1 (gene 24925) (UniProt P18090); assay: NVS_GPCR_rAdrb_NonSelective: NovaScreen (NVS) G Protein-Coupled Receptor Assay for rat Adrenergic Receptor, Beta (Adrb), Non-selective Binding (AID 2283298)
# Chain of rat Adrenergic Receptor, Beta (Adrb), Non-selective Binding, Adrb1 (gene 24925) (P18090 whole entry, looked up): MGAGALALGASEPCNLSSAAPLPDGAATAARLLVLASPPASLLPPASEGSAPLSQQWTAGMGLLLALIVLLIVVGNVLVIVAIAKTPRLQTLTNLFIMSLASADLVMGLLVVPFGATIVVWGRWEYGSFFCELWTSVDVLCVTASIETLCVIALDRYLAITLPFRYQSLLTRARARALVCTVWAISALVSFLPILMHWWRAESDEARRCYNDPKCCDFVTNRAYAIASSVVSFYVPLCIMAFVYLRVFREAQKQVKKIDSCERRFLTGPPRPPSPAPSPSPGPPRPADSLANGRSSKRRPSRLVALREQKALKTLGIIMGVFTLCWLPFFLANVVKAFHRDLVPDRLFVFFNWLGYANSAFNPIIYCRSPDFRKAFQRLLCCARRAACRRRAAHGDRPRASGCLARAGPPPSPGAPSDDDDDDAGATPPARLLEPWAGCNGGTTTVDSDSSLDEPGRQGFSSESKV
# Summary of the method: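 Non-selective beta-adrenergic radioligand binding in rat cortical membranes, 1 h incubation, filter-based scintillation read-out. Primary screen 25 uM in duplicate; hits retested in concentration-response up to 50 uM, DMSO baseline.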
smiles,measurement,setting,value
ClC1=C(Cl)C(Cl)(Cl)C(Cl)=C1Cl,outcome,[1],inactive
CC(C)(C)c1ccc(O)c(C(C)(C)C)c1,outcome,[2],inactive
CCCCC(CC)COC(=O)CCCCC(=O)OCC(CC)CCCC (stereo not drawn),AC50,[3],13.8 µM (active)
Cc1oc(-c2ccccc2)nc1CCOc1ccc(C[C@H](Nc2ccccc2C(=O)c2ccccc2)C(=O)O)cc1,AC50,[4],12.8 µM (active)
same,AC50,[3],3.52 µM (active)
same,outcome,[2],inactive
same,outcome,[5],inactive
same,AC50,[6],46 µM (active)
same,AC50,[7],25 µM (active)
same,AC50,[8],35.6 µM (active)
same,outcome,[9],inactive
C=C(C)C(=O)OCCC(F)(F)C(F)(F)C(F)(F)C(F)(F)C(F)(F)C(F)(F)F,outcome,[3],inactive
same,outcome,[10],inactive
Cc1cc(C)c(O)c(C)c1,outcome,[7],inactive
CCCOc1sc(C(=O)N2CCC(c3cc(CN)ccc3F)CC2)c(C)c1Br,AC50,[4],9.25 µM (active)
same,outcome,[3],inactive
same,AC50,[11],24 µM (active)
same,outcome,[12],inactive
same,AC50,[1],27.1 µM (active)
same,AC50,[10],5.18 µM (active)
same,AC50,[13],23.2 µM (active)
same,AC50,[14],16.6 µM (active)
same,AC50,[15],20.6 µM (active)
same,AC50,[2],3.97 µM (active)
same,AC50,[7],25.9 µM (active)
same,AC50,[16],11.1 µM (active)
same,AC50,[17],17.3 µM (active)
same,AC50,[18],3.95 µM (active)
same,AC50,[8],23.2 µM (active)
NC(=O)N(O)[C@@H]1C=C[C@H](Oc2cccc(Oc3ccc(F)cc3)c2)C1,outcome,[15],inactive
same,outcome,[2],inactive
same,AC50,[7],17.6 µM (active)
same,outcome,[17],inactive
same,outcome,[8],inactive
CCC(=C(c1ccc(O)cc1)c1ccc(OCCN(C)C)cc1)c1ccccc1,outcome,[11],inactive
same,AC50,[1],0.808 µM (active)
same,AC50,[13],4.17 µM (active)
same,AC50,[2],3.93 µM (active)
same,AC50,[7],0.868 µM (active)
CC1=C(/C=C/C(C)=C/C=C/C(C)=C/C(=O)O)C(C)(C)CCC1,AC50,[10],4.36 µM (active)
CC[C@H](C)[C@@H](C(=O)O)n1sc2ccccc2c1=O,outcome,[4],inactive
same,outcome,[3],inactive
same,outcome,[17],inactive
CCCCCCCCCCCCCC[N+](C)(C)C,AC50,[2],8.19 µM (active)
CCCOC(=O)c1ccc(O)cc1,outcome,[14],inactive
CN1CCN(c2ccccc2/C=C2\SCCN(c3ccc(Cl)c(Cl)c3)C2=O)CC1,AC50,[10],0.626 µM (active)
same,AC50,[14],0.748 µM (active)
same,AC50,[7],6.07 µM (active)
same,AC50,[16],11.9 µM (active)
same,AC50,[18],2.29 µM (active)
CCCCCCCC(=O)O,outcome,[17],inactive
O=[N+]([O-])c1ccc(O)cc1,outcome,[14],inactive
same,outcome,[16],inactive
